Out of some 1,300 compounds screened, about 10 (0.8%) were called active. How the calls were made is not given here. This excerpt belongs to a sample that is enriched for actives.
What follows are molecules tested against Chaperone protein DnaK (Escherichia coli (strain K12)) (UniProt P0A6Y8) (assay: E. coli DnaK chaperone inhibitors, primary screen, luminescence, E. coli K12 (AID 547;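 further: tested at 10 µM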)). Conditions: DnaK chaperone assay, luminescence read-out; active compounds read low.

luminescence, active:
O=C(O)C1=CC(=C(c2ccc(O)c(C(=O)O)c2)c2ccc(O)c(C(=O)O)c2)C=CC1=O 1.2e+06 cps
CCCCCCC/C=C\CCCCCCCCC(=O)O 1.7e+06 cps
O=C(c1ccc(F)cc1)C1CCN(CCn2c(=O)[nH]c3ccccc3c2=O)CC1 1.7e+06 cps
CCCCCCCC/C=C\CCCCCCCC(=O)NCCc1ccc(O)c(O)c1 1.5e+06 cps
O=C(Nc1ccc([N+](=O)[O-])cc1Cl)c1cc(Cl)ccc1O 1.7e+06 cps

luminescence, inactive:
CCn1c(=O)c2[nH]c(-c3ccccc3)nc2n(CC)c1=O 2.8e+06 cps
CCCC1O[C@@H]2C[C@H]3[C@@H]4CCC5=CC(=O)C=C[C@]5(C)[C@H]4[C@@H](O)C[C@]3(C)[C@]2(C(=O)CO)O1 (stereo partly specified) 2.4e+06 cps
CCCCC1C(=O)N(c2ccccc2)N(c2ccccc2)C1=O 2.6e+06 cps
O=c1onc2cnc3ccccc3n12 2.2e+06 cps
CN(C)c1cc2c(Nc3ccc4c(cnn4Cc4ccccc4)c3)ncnc2cn1 3e+06 cps
O=C(O)c1cc2cc(Cc3cccnc3)ccc2o1 3.2e+06 cps
NCCCCCCCCCCN 2.6e+06 cps
Fc1ccc(C(OCCCc2cnc[nH]2)c2ccc(F)cc2)cc1 2.6e+06 cps
Cc1ccccc1N1CCN(S(=O)(=O)C[C@]23CCC(CC2NC(=O)[C@@H](N)CCS(C)(=O)=O)C3(C)C)CC1 (stereo partly specified) 2.6e+06 cps
COc1ccc(CCN(C)CCCC(C#N)(c2cc(OC)c(OC)c(OC)c2)C(C)C)cc1OC (stereo unspecified) 2.5e+06 cps
Cc1nc2n(c(=O)c1CCN1CCC(c3noc4cc(F)ccc34)CC1)CCCC2 2.6e+06 cps
O=c1cc(O)cc(/C=C/c2ccc(O)c(O)c2)o1 2.5e+06 cps
C[C@]12C=CC(=O)C=C1CC[C@@H]1C2=CC[C@]2(C)[C@@H](C(=O)CN3CCN(c4cc(N5CCCC5)nc(N5CCCC5)n4)CC3)CC[C@@H]12 2.4e+06 cps
C=C[C@H]1CN2CCC1C[C@H]2[C@H](O)c1ccnc2ccc(OC)cc12 (stereo partly specified) 2.4e+06 cps
OC[C@H]1O[C@@H](n2cnc3c(Nc4ccccc4)ncnc32)C(O)[C@H]1O (stereo partly specified) 2.3e+06 cps
CCCn1c(=O)c2[nH]c(-c3ccc(OCC(=O)Nc4ccc(C#N)cc4)cc3)nc2n(CCC)c1=O 2.3e+06 cps
CCCCOc1cc(CC2CNC(=O)N2)ccc1OC (stereo unspecified) 2.5e+06 cps
NC(N)=NCCSSCCN=C(N)N 3e+06 cps
Cc1ccc(N(CC2=NCCN2)c2cccc(O)c2)cc1 2.5e+06 cps
CCC1(O)CC2CN(CCc3c([nH]c4ccccc34)[C@@](C(=O)OC)(c3cc4c(cc3OC)N(C)C3[C@]45CCN4CC=C[C@@](CC)([C@@H](OC(C)=O)[C@]3(O)C(=O)OC)[C@H]45)C2)C1 (stereo partly specified) 2.4e+06 cps
Nc1ncnc2c1nc(Sc1ccc(Cl)cc1)n2C1OC2COP(=O)(O)O[C@@H]2[C@@H]1O (stereo partly specified) 2.7e+06 cps
O=c1[nH]c2cc(C(F)(F)F)ccc2n1-c1cc(C(F)(F)F)ccc1O 2.6e+06 cps
O=C(OCCN1CCCCC1)c1c[nH]c2ccccc12 2.9e+06 cps
CCCCN1CCC(COC(=O)c2cc(Cl)c(N)c3c2OCCO3)CC1 2.2e+06 cps
CCCC(=O)NCCc1c2n(c3ccc(OC)cc13)CCCc1ccccc1-2 2.6e+06 cps
CC(C)NC[C@@H](O)c1ccc(O)c(O)c1 2.5e+06 cps
OC[C@H]1O[C@@H](n2cnc3c(NCCc4ccccc4)ncnc32)C(O)[C@H]1O (stereo partly specified) 2.2e+06 cps
O=C(CCc1ccc(O)cc1)c1c(O)cc(O)cc1O 2.4e+06 cps
Brc1ccc([C@H]2CN3CCSC3=N2)cc1 2.2e+06 cps
C[C@H]1CC2C3CCC4=CC(=O)C=C[C@]4(C)[C@@]3(Cl)[C@@H](O)C[C@]2(C)[C@@]1(O)C(=O)CO (stereo partly specified) 2.6e+06 cps
C[C@]12CCC(=O)C=C1CC[C@@H]1[C@@H]2C(=O)C[C@@]2(C)[C@H]1CC[C@]2(O)C(=O)CO 2.3e+06 cps
CN/C(=C\[N+](=O)[O-])NCCSCc1ccc(CN(C)C)o1 2.6e+06 cps
NC(C(=O)N[C@@H]1C(=O)N2C(C(=O)O)=C(Cl)CS[C@H]12)c1ccccc1 (stereo partly specified) 2.8e+06 cps
O=C(O)c1ccccc1Nc1ccccc1 2.2e+06 cps
Cc1cn([C@H]2C[C@@H](N=[N+]=[N-])[C@@H](CO)O2)c(=O)[nH]c1=O 2.8e+06 cps
CNC(=O)[C@H]1O[C@@H](n2cnc3c(N)ncnc32)C(O)[C@H]1O (stereo partly specified) 2.5e+06 cps
Oc1ccc(O)cc1 2.9e+06 cps
Nc1ccc(CCNc2ncnc3c2ncn3C2OC(CO)C(O)C2O)cc1 (stereo unspecified) 2.9e+06 cps
O=C(Nc1ccccc1)c1cc([N+](=O)[O-])ccc1Cl 2.6e+06 cps
N=S(=O)(O)Cc1noc2ccccc12 2.1e+06 cps
C[C@H](Cc1ccc(O)c(O)c1)[C@@H](C)Cc1ccc(O)c(O)c1 2e+06 cps
O=c1ccc2c(OCCCCc3ccccc3)c3ccoc3cc2o1 2.8e+06 cps
C[C@@H]1C(=O)NC2=Nc3cccc(Cl)c3CN21 2.4e+06 cps
CN(C)C/C=C(/c1ccc(Br)cc1)c1cccnc1 1.8e+06 cps
N[C@@H](CC(=O)O)C(=O)O 2.4e+06 cps
CCCCCCCC/C=C\CCCCCCCC(=O)NCCO 2.9e+06 cps
CC(N)=NCCC[C@H](N)C(=O)O 2.6e+06 cps
CNC(=O)[C@H]1O[C@@H](n2cnc3c(NCc4ccc(N)cc4)ncnc32)C(O)[C@H]1O (stereo partly specified) 2.7e+06 cps
CCSC(=N)N 2.4e+06 cps
CCc1cccc(N(C)C(N)=Nc2cccc3ccccc23)c1 2.4e+06 cps
NC1(C(=O)O)CCc2cc(C(=O)O)ccc21 (stereo unspecified) 2.8e+06 cps
CC(CCc1ccccc1)NCC(O)c1ccc(O)c(C(N)=O)c1 (stereo unspecified) 2.8e+06 cps
C[N+](C)(C)CCOC(N)=O 2.6e+06 cps
Cc1nc2ccccn2c(=O)c1CCN1CCC(C(=O)c2ccc(F)cc2)CC1 2.5e+06 cps
Nn1nnc2ccccc21 2.9e+06 cps
NC[C@H](O)c1ccc(O)c(O)c1 2.6e+06 cps
CN=C(N)NCCC[C@H](N)C(=O)O 2.2e+06 cps
CN(C)c1nc(N(C)C)nc(N(C)C)n1 2.4e+06 cps
COc1cc(C(O)CO)ccc1O (stereo unspecified) 2.8e+06 cps
CC(COc1ccc(/C=C/c2ccccc2)cc1)[N+](C)(C)C (stereo unspecified) 2.1e+06 cps
NC(=O)CC[C@H](N)C(=O)O 2.9e+06 cps
CC#C[C@]1(O)CC[C@H]2[C@@H]3CCC4=CC(=O)CCC4=C3[C@@H](c3ccc(N(C)C)cc3)C[C@@]21C 2e+06 cps
CN1[C@@H](CC(=O)c2ccccc2)CCC[C@H]1C[C@H](O)c1ccccc1 2.6e+06 cps
Cn1cnc2c(NC3CCCC3)ncnc21 2.5e+06 cps
CN1C2CCC1CC(OC(=O)c1c[nH]c3ccccc13)C2 (stereo unspecified) 2.3e+06 cps
O=C(O)c1cc(=O)c2ccc(Cl)cc2[nH]1 2.8e+06 cps
CC(C)Cn1c(=O)n(C)c(=O)c2[nH]cnc21 2.1e+06 cps
CNC[C@H](O)c1cccc(O)c1 2.3e+06 cps
COc1ccc(-c2ccc(N)[n+](CCCC(=O)O)n2)cc1 2.3e+06 cps
COc1cc([C@@H]2c3cc4c(cc3[C@H](O)C3COC(=O)[C@@H]32)OCO4)cc(OC)c1OC (stereo partly specified) 2.6e+06 cps
C#CC(N)CCC(=O)O (stereo unspecified) 2.7e+06 cps
NC(=O)c1ccccc1 2.5e+06 cps
CC(=O)NCCc1ccc(O)c(O)c1 2.8e+06 cps
Cc1c(C)c2c(c(C)c1O)CCC(C)(CN1CCN(c3cc(N4CCCC4)nc(N4CCCC4)n3)CC1)O2 (stereo unspecified) 2.6e+06 cps
C[C@H](CS)C(=O)N1CCC[C@H]1C(=O)O 2.6e+06 cps
NCCS 2.4e+06 cps

Reference: PubChem BioAssay AID547 (Emory University Molecular Libraries Screening Center, 2006)
